Compounds with a hit are over-represented: about 2.6% of the library has one in this group of screens.
GFP derepression: epigenetic modulators derepressing GFP locus in mouse cells; Potency, µM (doses to about 46.1 µM); mouse C127i GFP locus derepression, cytometry, 30 h; 0.09% of 68,000 active
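Read-out is the number of GFP-positive cells, scored as fluorescent objects 20 to 120 um wide, reflecting derepression of a silenced CMV-GFP reporter in murine C127i cells after 30 h compound exposure at 37 C.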
HBB splice mod: hemoglobin beta splicing modulation | HBB splicing reporter cell assay, activation; EGFP reporter with mutant IVS2-654 intron; response scale: normalised to 500 nM splice-correcting PNA | Potency, µM (highest dose often 46.1 µM), hits mostly activators | 0.06% of 65,000 active
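HeLa cells stably expressing EGFP interrupted by mutant beta-globin intron 2 (IVS2-654), 500/well in 2% FCS. Treated with compound for 2 days at 37C. Splicing correction scored as total well GFP intensity (488 nm excitation, 500-520 nm emission); 500 nM antisense PNA served as control.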
Bst PK mod: modulators of Bacillus stearothermophilus pyruvate kinase | purified pyruvate kinase, luminescence ATP production; ribose 5-phosphate activator present at AC10 | 1.2% of 51,000 active | Potency, µM; in the data active means potency below about 11 µM; inconclusive means mostly about 12 µM to 25 µM;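 the screen sought inhibitors and activators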
Ub-GFP proteasome: inhibits proteasome, raising ubiquitin-GFP reporter fluorescence; Ubiquitin-GFP reporter cells, proteasome inhibition, GFP fluorescence; response scale: untreated = 0%, 10 µM MG-132 = 100%; Potency, µM (series often up to 45.9 µM), most hits filed as activators; 67,000 tested, under 10 active; active means well fitted activation curve with a large enough effect, not every such curve was filed as active; inconclusive means small, poorly fitted or top-dose-only effect, or another doubt; inactive means no such curve, though single readings can be large or run the other way
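U2OS Ub(G76V)-GFP reporter; O/N plating, 0.5% FBS; cpd 46 uM–2.9 nM, 4 h, 37 °C; GFP+ cell count, 488/515 nm; norm. to basal vs 10 uM MG-132; CRC fit.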
Luciferase inh: firefly luciferase inhibition. P08659. purified firefly luciferase, luminescence, 8 min. Potency, µM (series often up to 57.1 µM), hits mostly inhibitors. 2.2% of 72,000 active; further: nearly all actives have a fitted effect of over 40% in size
Target sequence (P08659 whole entry, looked up): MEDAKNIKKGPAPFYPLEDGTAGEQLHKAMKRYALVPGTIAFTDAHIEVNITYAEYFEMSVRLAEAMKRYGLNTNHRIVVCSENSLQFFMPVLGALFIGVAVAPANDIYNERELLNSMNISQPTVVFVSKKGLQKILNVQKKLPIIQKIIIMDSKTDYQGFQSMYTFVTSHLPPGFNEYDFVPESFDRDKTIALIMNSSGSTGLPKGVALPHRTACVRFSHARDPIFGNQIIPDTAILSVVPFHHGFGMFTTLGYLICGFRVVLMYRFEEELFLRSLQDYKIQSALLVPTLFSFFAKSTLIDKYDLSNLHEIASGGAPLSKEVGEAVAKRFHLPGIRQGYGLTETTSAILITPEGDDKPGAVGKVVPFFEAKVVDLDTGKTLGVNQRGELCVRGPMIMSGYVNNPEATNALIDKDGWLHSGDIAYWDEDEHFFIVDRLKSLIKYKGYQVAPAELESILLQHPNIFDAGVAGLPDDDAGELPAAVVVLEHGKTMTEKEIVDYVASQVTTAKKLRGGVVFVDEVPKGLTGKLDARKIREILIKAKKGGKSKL
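Substrate buffer containing 10 uM ATP (pH 7.2 imidazole, Mg2+, KCl, detergent, BSA) is dispensed, compound pinned in, then luciferase/luciferin detector mix added. After 8 min at ambient temperature, light output is measured.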
Each line names hits and unclear results; the compound was inactive in the other large screens. Unless noted, the call rests on the fitted dose curve; in most records, active means well fitted curve in the direction sought with a large enough effect; inconclusive means small, poorly fitted or top-dose-only effect, or another doubt; inactive means no such curve, though single readings can be large; an effect the other way counts as inactive or inconclusive.

CC(C)CO/N=C1/C[C@@H](O)[C@@H](O)[C@@H]2[C@H]3C(=O)N(c4ccc(F)cc4F)C(=O)[C@@H]3CC[C@H]12	none (no result: GFP derepression, Bst PK mod, Ub-GFP proteasome)
CCOC(=O)N/N=C1/C[C@@H](O)[C@@H](O)[C@@H]2[C@@H]3C(=O)N(Cc4ccc5c(c4)OCO5)C(=O)[C@H]3CC[C@H]12	none (no result: GFP derepression, Bst PK mod, Ub-GFP proteasome)
O=C(Nc1ccc(OC(=O)c2cccs2)cc1)c1ccco1	Luciferase inh 25µM (no result: HBB splice mod)
CCOC(=O)c1sc(SCC(=O)Nc2ccc(N(C)C)cc2)nc1N	Luciferase inh 13µM (no result: HBB splice mod)
O=C(COc1ncnc2ccccc12)c1ccc2c(c1)OCCO2	Luciferase inh 13µM (no result: Bst PK mod)
Cn1c(=O)c2cc(S(=O)(=O)N3CCOCC3)ccc2n(C)c1=O	none
O=C1NC(c2cccs2)Nc2sc3c(c21)CCCC3 (centres undefined)	Bst PK mod 2.9
CCC(=O)Nc1cc(C)c(NC(=O)c2ccco2)cn1	none
CC(C)C(=O)Nc1ccc(NC(=O)c2ccccn2)cn1	Luciferase inh 13µM
O=C(Cn1cnc2ccccc2c1=O)NCCC(=O)Nc1ccc2c(c1)OCCO2	none
CCCN1C[C@H](CSC)C[C@H]2c3cccc4[nH]cc(c34)C[C@@H]21	none (no result: Bst PK mod)
N#Cc1cc2cc3c(cc2nc1N1CCCCC1)OCCO3	Luciferase inh 13µM (no result: HBB splice mod)
c1ccc(Nc2nc(-c3cccnc3)cs2)nc1	Bst PK mod inconclusive, Luciferase inh 4µM
CCc1cc2c(nc1CC)CCN(CC/C(C)=N/O[C@@H](C)CN1CCCCc3nc(C)c(C)cc31)C2	none (no result: GFP derepression, Bst PK mod, Ub-GFP proteasome)
COc1ccc(Oc2ncc3nc(CCc4ccccc4)c(=O)n(C[C@H]4CCCO4)c3n2)cc1	none (no result: Bst PK mod)
COc1cccc2sc(Nc3nnc(-c4ccccc4Cl)o3)nc12	Luciferase inh 16µM (no result: GFP derepression, Bst PK mod)
Cc1nc2scc(-c3cccs3)c2c(=O)o1	none (no result: Bst PK mod)
CC(C)(C)N1C(=O)[C@H]2[C@H]3[C@H](O)[C@H](O)C/C(=N/OC[C@@H](O)COCc4ccco4)[C@@H]3CC[C@@H]2C1=O	none (no result: GFP derepression, Bst PK mod, Ub-GFP proteasome)
O=C(Cn1cnc2ccccc2c1=O)OCC(=O)c1ccc2c(c1)OCCO2	none
CC(=O)N1CCc2cc(NC(=O)c3ccc(C)cc3)ccc21	Bst PK mod inconclusive, Luciferase inh 6.3µM
CS(=O)(=O)c1ncc(Cl)c(C(=O)Nc2ccc(N3CCOCC3)cc2)n1	none
CN(C)c1ccc(N/C=C/C(=O)c2ccccc2)cc1	Bst PK mod 0.42, Luciferase inh 0.32µM
Fc1ccccc1CSc1ncnc2c1oc1ccccc12	Bst PK mod inconclusive, Luciferase inh 13µM
CCCN1Cc2cccc(C(=O)Nc3cc(OC)cc(OC)c3)c2C1=O	none
CCc1ccc2oc(-c3cccc(NC(=O)c4cccnc4)c3)nc2c1	Bst PK mod 4.1, Luciferase inh 5µM (no result: HBB splice mod)
CN(Cc1ccco1)c1cc(-c2ccoc2)ncn1	none (no result: Bst PK mod)
CN1C(=O)c2ccc(N(C)C)cc2C1=O	none (no result: HBB splice mod, Ub-GFP proteasome)
CCCC(=O)Nc1ccc(NC(=O)c2ccccc2Cl)nc1	none
O=C(Nc1ccc(NC(=O)c2ccco2)nc1)c1ccccn1	Luciferase inh 10µM (no result: Bst PK mod)
COCOc1ccc(Br)cc1C(=O)/C=C\c1ccc2c(c1)OCO2	none (no result: GFP derepression, Bst PK mod, Ub-GFP proteasome)
CC(=O)N1CCc2cc(S(=O)(=O)NCCC(=O)Nc3cc(C)cc(C)c3)ccc21	none
COc1ccc(NC(=O)Nc2cccc(C)n2)cc1	Luciferase inh 16µM (no result: GFP derepression, Bst PK mod)
O[C@H](C[C@@H]1CCCCN1)c1ccc2c(c1)oc1ccccc12	GFP derepression 1.3µM (no result: Bst PK mod)
CCCC(=O)Nc1cnc(NC(=O)c2cccc(F)c2)cc1C	Luciferase inh 25µM (no result: Bst PK mod)
COc1ccccc1C(=O)Nc1ccc(N2CCN(S(C)(=O)=O)CC2)cc1	none (no result: HBB splice mod, Bst PK mod)
Cc1noc(C)c1-c1ccc2ncnc(NCCN3CCOCC3)c2c1	none (no result: Bst PK mod)
O=C(Nc1ccc(Nc2ccccc2)cc1)c1ccco1	Luciferase inh 13µM
CCN(CC)CC[n+]1ccc2c(C)c3[nH]c4ccccc4c3c(C)c2c1	HBB splice mod inconclusive (no result: Bst PK mod)
O=C(CC(=O)c1ccccc1)Nc1ccc2c(c1)OCCO2	Luciferase inh 20µM (no result: Bst PK mod)
COc1ccc(/C=C/N(CCc2ccc(OC)c(OC)c2)C(C)=O)cc1	none (no result: GFP derepression, Bst PK mod, Ub-GFP proteasome, Luciferase inh)
C[C@]1(OC(=O)/C=C\c2ccccc2)C[C@@H](O)[C@@]2(O)C=CO[C@@H](O[C@H]3O[C@@H](CO)[C@@H](O)[C@@H](O)[C@@H]3O)[C@H]21	none (no result: Bst PK mod)
O=C(Nc1ccc(-c2nc3ccccc3o2)cc1)C1CCCO1 (centres undefined)	Bst PK mod 6.3, Luciferase inh 5µM
COc1ccc2[nH]c3nc(SC(C)C)nnc3c2c1	Bst PK mod 4.5, Luciferase inh 1.6µM
COc1ccc2sc(NC(C)=O)nc2c1	none
O=C(Nc1ccc(C(=O)Oc2ccccc2)c(O)c1)c1ccco1	Luciferase inh 25µM
C=CCOc1nc(-c2ccncc2)nc2ccccc12	Bst PK mod 8.3 (no result: HBB splice mod, Ub-GFP proteasome)
O=C(Nc1nnc(-c2ccccc2Cl)o1)c1ccco1	Luciferase inh 13µM (no result: Bst PK mod)
Cc1cccc(NC(=O)Nc2ccc(C#N)cc2)n1	none (no result: Bst PK mod)
Cc1cc(C)n(CCOC(=O)c2sc3ccccc3c2Cl)n1	Luciferase inh 16µM
CC(C)(N=NC(C)(C)C1=NCCN1)C1=NCCN1	none (no result: Bst PK mod)
c1ccc(Nc2nc(-c3cccs3)cs2)nc1	Bst PK mod 3.6, Luciferase inh 5µM
O=c1oc(-c2cccs2)nc2scc(-c3cccs3)c12	Luciferase inh 13µM
CNC(=O)C1(CC(C)C)C=CCN1C(=O)c1ccccc1 (centres undefined)	none (no result: GFP derepression, Bst PK mod, Ub-GFP proteasome, Luciferase inh)
COc1ccc(NC(=O)N2CC3(CCN(C(=O)c4ccc(OC)cc4)CC3)C2)cc1	none (no result: Bst PK mod)
O=C(CSc1nnnn1-c1ccc(Cl)cc1)NC(=O)Nc1ccc2c(c1)OCCO2	Luciferase inh 2.5µM
COc1ccc2[nH]c3nc(SCc4nnc(-c5ccccc5)o4)nnc3c2c1	none
O=S(=O)(c1cccc2cccnc12)N1CCc2ccccc21	Bst PK mod 1.4
CCCn1c(C)nc2c(NCCCN(CCO)CCO)nc(C)nc21	none (no result: GFP derepression, Bst PK mod, Luciferase inh)
COC(=O)C1=C(NC(=O)c2cccc(OC)c2)CCS1	none
CN1CCN(c2nc(C(N)=O)cc(-c3ccccc3)n2)CC1	Bst PK mod 11 (no result: HBB splice mod, Ub-GFP proteasome)
O=C(NC1=NCCS1)c1ccc(-c2ccc(Cl)cc2)o1	Bst PK mod 5.4, Luciferase inh 7.9µM
O=C(Cn1cnc2ccccc2c1=O)Nc1ccc2c(c1)OCCO2	Luciferase inh 13µM
O=C(CS(=O)(=O)c1ccccc1)c1ccc2c(c1)OCCO2	Luciferase inh 13µM
CC(=O)N(C)c1ccc(NC(=O)c2ccco2)cc1	Bst PK mod inconclusive
O=C(Cc1ccccc1)Nc1ccc(NC(=O)c2ccco2)nc1	none (no result: HBB splice mod)
O=C(NC1=NCCS1)c1cccc(NC(=O)c2ccco2)c1	none (no result: Bst PK mod)
O=C(Nc1ccc(Oc2ccc(NC(=O)c3ccco3)c(NC(=O)c3ccco3)c2)cc1)c1ccco1	none

Screening results (PubChem)
